Reference: PubChem BioAssay (Tox21)
Results filed as inconclusive are left out. Activity calls are given as the source filed them. Unless noted, calls come from the whole dose curve; as a rule, active = well fitted curve in the direction sought with a large enough effect in the repeat runs; inconclusive = weak or mixed curves; inactive = no such curve, though single readings can be large; an effect the other way counts as inactive or inconclusive.

What was measured:
[1] = qHTS assay to identify small molecule agonists of the RXR signaling pathway - cell viability counter screen (AID 1159529); note: nearly all actives have a fitted effect of over 50% in size; note: potency is the fitted concentration of half-maximal effect
Outline: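 Cell viability is measured by CellTiter-Glo luminescence, 30 min at room temperature, in wells already read for beta-lactamase. Engineered HEK 293T cells (RXR-alpha-UAS-bla) are dosed 16 hr at 37 C. Tetraoctyl ammonium bromide serves as positive control.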

[2] = qHTS assay to identify small molecule antagonists of the retinoid acid receptor (RAR) signaling pathway - cell viability counter screen (AID 1159551); note: nearly all actives have a fitted effect of over 35% in size; note: potency is the fitted concentration of half-maximal effect
Outline: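 Viability of C3RL4 cells is quantified from ATP by luminescence after 6 h treatment at 37 C with compounds and 1 uM retinol.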

[3] = qHTS assay to identify small molecule antagonists of the estrogen related receptor (ERR) signaling pathway from Tox21 library - cell viability counter screen (AID 1224834); note: nearly all actives have a fitted effect of over 30% in size; note: potency is the fitted concentration of half-maximal effect
Outline: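 In this quantitative HTS format, ERR cells receive compounds in DMSO and are incubated for 17.5 h at 37 C. Live-cell protease activity is then detected with CellTiter-Fluor.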

[4] = biological target: Luciferin 4-monooxygenase (Photinus pyralis) (UniProt P08659); test: qHTS assay to identify small molecule inhibitors of firefly luciferase (AID 1224835); note: nearly all actives have a fitted effect of over 25% in size; note: potency is the fitted concentration of half-maximal effect
Luciferin 4-monooxygenase (Photinus pyralis), sequence (P08659 whole entry, looked up): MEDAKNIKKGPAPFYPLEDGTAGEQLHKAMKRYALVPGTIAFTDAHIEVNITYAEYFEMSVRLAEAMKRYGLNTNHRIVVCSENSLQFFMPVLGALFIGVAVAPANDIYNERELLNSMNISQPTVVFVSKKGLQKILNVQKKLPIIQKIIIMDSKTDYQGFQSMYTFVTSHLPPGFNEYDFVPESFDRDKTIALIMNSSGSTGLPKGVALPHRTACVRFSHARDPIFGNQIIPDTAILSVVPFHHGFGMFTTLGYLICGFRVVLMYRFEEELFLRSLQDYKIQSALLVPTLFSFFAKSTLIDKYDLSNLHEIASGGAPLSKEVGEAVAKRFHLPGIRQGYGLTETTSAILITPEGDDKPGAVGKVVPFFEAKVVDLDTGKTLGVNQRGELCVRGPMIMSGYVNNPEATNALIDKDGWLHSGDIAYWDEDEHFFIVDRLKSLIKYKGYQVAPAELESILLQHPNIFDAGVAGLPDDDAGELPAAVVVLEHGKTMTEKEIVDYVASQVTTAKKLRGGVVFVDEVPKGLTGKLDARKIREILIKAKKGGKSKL
Outline: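 Biochemical qHTS: compounds run as interplate titrations against purified firefly enzyme, with D-luciferin and ATP each at its KM concentration. Light output recorded by CCD imaging.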

[5] = qHTS assay to identify small molecule agonists of the constitutive androstane receptor (CAR) signaling pathway - cell viability counter screen (AID 1224836); note: nearly all actives have a fitted effect of over 45% in size; note: potency is the fitted concentration of half-maximal effect
Outline: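 Counter screen multiplexed with the CAR reporter readout: HepG2 cells co-transfected with hCAR and the CYP2B6-2.2kb construct receive a 15-concentration compound series and 0.75 uM PK11195 (final), then CellTiter-Fluor fluorescence is read after 23 h.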

[6] = qHTS assay to identify small molecule antagonists of the constitutive androstane receptor (CAR) signaling pathway - cell viability counter screen (AID 1224837); note: nearly all actives have a fitted effect of over 45% in size; note: potency is the fitted concentration of half-maximal effect
Outline: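 In quantitative HTS format, compounds at 15 concentrations were applied to HepG2 cells double-transfected with hCAR and CYP2B6-2.2kb under 50 nM CITCO stimulation; live-cell protease activity was read after 23 hr via CellTiter-Fluor.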

[7] = biological target: Nuclear receptor subfamily 1 group I member 3 (Homo sapiens) (UniProt Q14994); test: qHTS assay to identify small molecule antagonists of the constitutive androstane receptor (CAR) signaling pathway (AID 1224838); note: nearly all actives have a fitted effect of over 40% in size; note: potency is the fitted concentration of half-maximal effect
Nuclear receptor subfamily 1 group I member 3 (Homo sapiens), sequence (Q14994 whole entry, looked up): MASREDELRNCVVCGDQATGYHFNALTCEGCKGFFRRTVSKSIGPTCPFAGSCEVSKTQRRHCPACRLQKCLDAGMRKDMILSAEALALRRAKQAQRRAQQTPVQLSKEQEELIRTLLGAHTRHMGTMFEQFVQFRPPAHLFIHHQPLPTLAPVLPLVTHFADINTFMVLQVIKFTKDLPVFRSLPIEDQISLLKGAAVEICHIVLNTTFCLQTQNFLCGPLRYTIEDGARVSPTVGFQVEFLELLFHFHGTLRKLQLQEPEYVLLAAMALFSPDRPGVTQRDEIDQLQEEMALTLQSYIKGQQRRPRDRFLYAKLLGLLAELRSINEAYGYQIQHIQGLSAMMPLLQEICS
Outline: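 CITCO-stimulated (50 nM final) HepG2 cells stably transfected with hCAR and CYP2B6-2.2kb luciferase were exposed to compounds at 15 concentrations for 24 h at 37 C/5% CO2. A luciferase reagent was added and luminescence recorded after 30 min.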

[8] = biological target: Nuclear receptor subfamily 1 group I member 3 (Homo sapiens) (UniProt Q14994); test: qHTS assay to identify small molecule agonists of the constitutive androstane receptor (CAR) signaling pathway (AID 1224839); note: series mostly up to about 92 µM; nearly all actives have a fitted effect of over 15% in size
Outline: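 A 15-concentration quantitative screen uses HepG2 cells co-transfected stably with human CAR and CYP2B6-2.2kb reporter. Treatment lasts 24 h with 0.75 uM PK11195 final present; ONE-Glo luminescence is the signal.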

[9] = qHTS assay to identify small molecule agonists of the estrogen related receptor signaling pathway with the pleiotropic PPARgamma coactivator (PGC) from Tox21 10K library (AID 1224842); note: nearly all actives have a fitted effect of over 15% in size
Outline: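 PGC/ERR reporter cell line, 2,000 cells per well, incubated 6 h at 37 C before 23 nL compound in DMSO was added. After 18 h at 37 C, One-Glo luminescence read following 30 min at room temperature.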

[10] = biological target: Thyrotropin receptor (Homo sapiens) (UniProt P16473); test: qHTS assay to identify small molecule agonists of the thyroid stimulating hormone receptor (TSHR) signaling pathway (AID 1224843; calls by dose curve; note: nearly all actives have a fitted effect of over 45% in size; note: potency is the fitted concentration of half-maximal effect)
Thyrotropin receptor (Homo sapiens), sequence (P16473 whole entry, looked up): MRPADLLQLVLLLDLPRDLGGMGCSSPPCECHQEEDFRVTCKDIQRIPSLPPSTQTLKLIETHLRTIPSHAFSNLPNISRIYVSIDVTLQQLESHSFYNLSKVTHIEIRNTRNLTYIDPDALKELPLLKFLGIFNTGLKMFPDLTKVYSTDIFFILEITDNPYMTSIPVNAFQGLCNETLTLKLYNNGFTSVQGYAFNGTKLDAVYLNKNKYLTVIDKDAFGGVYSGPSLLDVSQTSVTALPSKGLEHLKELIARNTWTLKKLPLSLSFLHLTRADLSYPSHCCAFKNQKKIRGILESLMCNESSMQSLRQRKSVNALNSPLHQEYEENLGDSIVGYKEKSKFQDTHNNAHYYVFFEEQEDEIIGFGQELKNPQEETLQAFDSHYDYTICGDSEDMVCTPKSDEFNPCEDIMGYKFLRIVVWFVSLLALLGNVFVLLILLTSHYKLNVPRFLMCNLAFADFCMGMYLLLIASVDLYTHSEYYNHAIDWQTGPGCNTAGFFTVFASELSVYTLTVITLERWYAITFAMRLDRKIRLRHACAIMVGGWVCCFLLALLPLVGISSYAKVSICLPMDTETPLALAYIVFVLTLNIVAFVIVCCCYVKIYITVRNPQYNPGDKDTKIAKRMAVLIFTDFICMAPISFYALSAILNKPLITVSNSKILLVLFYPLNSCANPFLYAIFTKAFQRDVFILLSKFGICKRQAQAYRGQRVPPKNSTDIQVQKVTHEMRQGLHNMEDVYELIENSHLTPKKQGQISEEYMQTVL
Outline: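 Agonist-mode screen: TSHR HEK293 cells received test chemicals for half an hour at room temperature, then HTRF cAMP detection reagents for one hour prior to fluorescence measurement. Each chemical ran as a 15-concentration series, triplicated.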

[11] = qHTS assay to identify small molecule antagonists of the estrogen related receptor signaling pathway with the pleiotropic PPARgamma coactivator (PGC) from Tox21 10K library - cell viability counter screen (AID 1224840; active = well fitted cell-killing curve with a large enough effect in the repeat runs, not every such curve was filed as active; note: nearly all actives have a fitted effect of over 40% in size; note: potency is the fitted concentration of half-maximal effect)
Outline: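 Viability counter screen, PGC/ERR cells: 17.5 h compound exposure at 37 C, CellTiter-Fluor fluorescence endpoint.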

[12] = qHTS assay to identify small molecule antagonists of the estrogen related receptor signaling pathway with the pleiotropic PPARgamma coactivator (PGC) from Tox21 10K library (AID 1224841; call rule not given here; note: actives are mostly falling curves and most rising ones were filed inactive; nearly all actives have a fitted effect of over 50% in size; note: potency is the fitted concentration of half-maximal effect)
Outline: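 In the PGC/ERR line, DMSO solutions of test chemicals are pin-delivered to 2,000 cells/well six hours after dispensing. Following eighteen hours' incubation, One-Glo reagent is added and luminescence recorded.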

Measured: Potency

CC(C)(C)C(=O)OCOC(=O)[C@@H]1N2C(=O)[C@@H](NC(=O)[C@H](N)c3ccccc3)[C@H]2SC1(C)C
not listed: [11] | [12]
inactive: all other assays above

CCCCCCCC[P+](CCCCCCCC)(CCCCCCCC)CCCCCCCC
active: [1] 3.87 µM | [2] 54.2 µM | [3] 9.63 µM | [4] 62.9 µM | [5] 1.92 µM | [6] 3.83 µM | [7] 10.8 µM
inactive: [8] | [9] | [10]

Oc1cc2ccccc2c2ccccc12
active: [1] 4.9 µM | [2] 27.3 µM | [3] 8.63 µM | [4] 79.6 µM | [5] 17.2 µM | [6] 13.7 µM | [11] 7.7 µM

O=S1(=O)CC(Cl)(Cl)C(Cl)(Cl)C1
active: [1] 4.36 µM | [2] 15.4 µM | [3] 15.4 µM | [5] 12.2 µM | [6] 8.63 µM | [11] 9.69 µM | [10] 4.86 µM
inactive: [4]

CCc1cc(Cc2cc(CC)cc(C(C)(C)C)c2O)c(O)c(C(C)(C)C)c1
inactive: [4] | [8] | [9] | [10]
active: [1] 13.8 µM | [2] 68.6 µM | [5] 61.1 µM | [6] 61.1 µM | [7] 21.7 µM | [12] 27.3 µM

COC(=O)C1=C(C)NC(C)=C(C(=O)OCCc2ccc(N3CCN(C(c4ccccc4)c4ccccc4)CC3)cc2)C1c1cccc([N+](=O)[O-])c1 (centres undefined)
inactive: [1] | [2] | [3] | [4] | [5] | [6] | [11]

O=C1C=CC(=O)N1
active: [1] 22.5 µM | [2] 31.4 µM | [3] 49.8 µM | [4] 32.6 µM | [5] 55.9 µM | [6] 55.9 µM | [7] 31.4 µM | [11] 44.4 µM | [10] 7.04 µM
inactive: [8] | [9]

CCCCCCCCCCCCCCCC[N+](C)(C)CCN(Cc1ccc(OC)cc1)c1ncccn1
inactive: [4] | [8] | [10]
active: [1] 5.35 µM | [2] 29.8 µM | [3] 29.8 µM

Nc1ccc(N)c2ccccc12
active: [1] 21.8 µM | [2] 68.5 µM | [5] 30.6 µM | [6] 30.6 µM | [11] 54.4 µM
inactive: [4] | [8] | [9] | [10]

CCCCCCCC/C=C\CCCCCCCCOCCO
active: [1] 22.6 µM | [3] 35.5 µM | [5] 25.1 µM | [6] 31.6 µM | [11] 63.1 µM
inactive: [2] | [4] | [8]

CCCCc1oc2ccc(NS(C)(=O)=O)cc2c1C(=O)c1ccc(OCCCN(CCCC)CCCC)cc1
active: [1] 9.52 µM | [2] 26.6 µM | [3] 21.1 µM | [11] 18.8 µM
inactive: [4] | [8] | [9] | [10]

CCOC(=O)O[C@H](C)OC(=O)c1ccc2c(c1)cc(C(=O)NC1CCN(C(C)C)CC1)n2Cc1cc(-c2ccc(Cl)s2)on1
active: [1] 6.46 µM | [2] 28.6 µM | [3] 28.6 µM | [6] 64.1 µM | [7] 64.1 µM | [11] 22.7 µM
inactive: [4] | [8]

CC1(C)CCC(C)(C)c2cc(C(=O)Nc3ccc(C(=O)O)cc3)ccc21
active: [4] 79.6 µM
not listed: [3] | [9]
inactive: all other assays above

CCCC(c1cc(C(C)(C)C)c(O)cc1C)c1cc(C(C)(C)C)c(O)cc1C
inactive: [4] | [8] | [9]
active: [1] 11.1 µM | [2] 27.6 µM | [3] 19.6 µM | [5] 39 µM | [6] 31 µM | [7] 24.6 µM | [11] 22 µM | [12] 24.6 µM | [10] 6.19 µM

CC[C@H](c1ccc(O)cc1)[C@@H](CC)c1ccc(O)cc1
active: [1] 49 µM | [3] 27.3 µM | [7] 0.473 µM
inactive: [2] | [4] | [5] | [6] | [11]

Clc1ccc2n[nH]nc2c1
not listed: [3] | [9] | [12]
inactive: all other assays above

Fc1ccc([C@@H]2CCNC[C@H]2COc2ccc3c(c2)OCO3)cc1
not listed: [3] | [9] | [10] | [12]
inactive: all other assays above

Cc1nc(-c2ccc3c(c2)CCN(CCC2CCC(NC(=O)/C=C/c4ccc(F)cc4)CC2)CC3)no1 (centres undefined)
not listed: [3] | [9] | [11] | [12]
inactive: all other assays above

Cc1cc(C2CCCCC2)n(O)c(=O)c1
inactive: [1] | [2] | [4] | [10]
active: [3] 9.44 µM | [6] 29.8 µM | [11] 26.6 µM
